Nrf2 activator = qHTS of Nrf2 Activators; Potency, µM (highest dose often 46.1 µM), without a hit: at the highest dose activation, actives largely listed as activators; AREc32 ARE-luciferase reporter (MCF7-derived line), luminescence, 24 h; actives 0.31% (n = 410,000); AID 624171, 2012; further: potency means the concentration at half of the fitted maximal effect; % of control where 0% means no effect; nearly all actives have a fitted effect of over 65% in size
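For detection, Steady-Glo was added and plates sat 30 min at RT; before that, AREc32_Fluc cells grown overnight in OPTI-MEM/5% FBS had been treated with 23 nL compound for 24 hr at 37 deg C.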
IL-2 act = qHTS of IL-2 Activators | IL-2 activation reporter assay, cell-based qHTS; stimulated with anti-CD3/CD4/CD28 beads; in transgenic mouse T cells | activation, % (series mostly up to about 46 µM) | actives 0.065% (n = 360,000) | AID 652025, 2013; in the data active means activation above about 50%; inconclusive means mostly about 30% to 49%; further: 0% is about no effect
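Unstimulated transgenic mouse T cells, 750 per well, received compound and, after 60 minutes, anti-CD3/anti-CD4 bead plus anti-CD28 stimulation. EGFP and DsRed were quantified after 18 hours.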
ELG1 repair inh = qHTS screen for small molecules that inhibit ELG1-dependent DNA repair in human embryonic kidney (HEK293T) cells expressing luciferase-tagged ELG1; Potency, µM (top dose mostly 46.1 µM), without a hit: at the top dose activity change, negative = inhibition, most hits filed as inhibitors; HEK293T ELG1-luciferase reporter, luminescence, 16 h; DNA damage induced by 5-fluorouridine; actives 2.3% (n = 330,000); further: potency means the concentration at half of the fitted maximal effect; on the % scale 0 is the no-effect control and ±100 the full control effect; nearly all actives have a fitted effect of over 55% in size
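Reporter activity after DNA damage by 5-fluorouridine is monitored. Compound-treated cells incubate 16 hr at 37 °C, then ONE-Glo is added for 30 min before luminescence reading.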
BRCA1 expr up = qHTS Assay to Identify Small Molecule Activators of BRCA1 Expression; actives 1.1% (n = 380,000); Potency, µM (series often up to 46.1 µM), for inactives: at the highest dose activation, most hits filed as activators; MCF7-BRCA1-FFLuc reporter, luminescence, 48 h; response scale: scaled: vehicle 0%, 10 µM genistein 100%; further: potency means the concentration at half of the fitted maximal effect; nearly all actives have a fitted effect of over 80% in size
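Compounds are tested at multiple concentrations on MCF7 BRCA1-luciferase reporter cells seeded at 2000 per well; after 48 h, a single luminescence end-point is taken and curves fitted to the normalized data.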
Numbers without * were called inactive; ? = inconclusive; . = no result shown; ! = not active in a repeat; [ ] = dose if it differs, or a comment. Sampled rows, rich in hits. Any-hit rate of the full collection: about 3.1%. Unless noted, the call rests on the fitted dose curve; in most records, active means well fitted curve in the direction sought with a large enough effect; inconclusive means small, poorly fitted or top-dose-only effect, or another doubt; inactive means no such curve, though single readings can be large; an effect the other way counts as inactive or inconclusive.

SMILES	Nrf2 activator	IL-2 act	ELG1 repair inh	BRCA1 expr up
CCOc1ccc(NC(=O)CC2C(=O)N(c3ccc(C)cc3)C(=O)N2Cc2ccc(OC)cc2)cc1 (configuration not stated)	0%	.	.	.
COc1ccc(N2CCN(C(CNC(=O)C(=O)NCc3ccncc3)c3ccco3)CC2)cc1 (configuration not stated)	0%	-1	?	-1%
O=C(Nc1ccc(S(=O)(=O)N2CCCC2)cc1)c1ccc(CN2CCOCC2)cc1	5%	0	?	-45%
COc1ccc(OC)c(-c2cc(C(=O)Nc3c(C)nn(Cc4ccccc4C)c3C)no2)c1	0%	-4	26µM*	-41%
CC(C)(C)c1ccc(-c2cn(-c3ccc(Br)cc3)c3[n+]2CCCS3)cc1	15%	-3	4.1µM*	-82%
N#Cc1ccccc1OCC(=O)Nc1cccc(S(=O)(=O)N2CCCCCC2)c1	0%	-5	18µM*	-34%
COC(=O)C/C=C/[C@@H](C)[C@@H](/C=N/O[C@@H](C)c1cn([C@H](CO)Cc2ccccc2)nn1)NS(=O)(=O)c1ccc(C)cc1	.	.	-7%	.
S=C(Nc1nc2c(s1)CCCC2)NC1CC1	7%	-3	?	6.3µM*
O=C(N/N=C/c1cccnc1)c1ccccc1OCc1ccc(Br)cc1	9%	0	12µM*	-47%
CCCc1nc2ccccc2c(C(=O)OC(C)C(=O)NCc2ccc3c(c2)OCO3)c1CC (configuration not stated)	0%	0	21µM*	-46%
COCCN(C(=O)COC(=O)/C=C/c1ccc2ccccc2n1)c1c(N)n(Cc2ccccc2)c(=O)[nH]c1=O	?	-3	12µM*	-62%
COc1ccccc1CCNC(=O)C(=O)NCC(c1cccnc1)N1CCN(c2ccccc2)CC1 (configuration not stated)	-1%	.	.	.
COc1cc(C2NC(=O)N(C)C3=C2C(=O)N(c2ccccc2)C3)ccc1O (configuration not stated)	-1%	.	.	-4%
CCCCn1c(CN(Cc2ccccc2)Cc2ccccc2)nc2c1c(=O)n(C)c(=O)n2C	7%	-1	.	1%
CN(C)C(=O)c1cc(C(=O)c2ccc(C(F)(F)F)cc2)c[nH]1	3%	0	?	10µM*
CCCCn1nc(C(=O)Nc2nc3c(s2)CCCC3)c2ccccc2c1=O	-1%	2	15µM*	15%
Cc1cccc(-c2nnc3n(CCc4ccccc4)c(=O)c4ccccc4n23)c1	9%	.	.	.
CN1CCN(c2cccc3c2S(=O)(=O)N[C@@H](Cc2ccccc2)CO3)CC1	0%	0	.	-8%
O=c1[nH]c2ccccc2c(O)c1-[n+]1ccccc1	0%	-2	11%	18%
N#Cc1ccc(OCc2nnc(SCC(=O)c3ccccc3)n2-c2ccccc2)cc1	0%	0	15µM*	-32%
Cc1ccc2cc(C(c3nnnn3C3CCCC3)N(Cc3ccccc3)Cc3ccco3)c(=O)[nH]c2c1 (configuration not stated)	0%	2	4%	-38%
Clc1ccccc1-c1nc(-c2ccncc2)no1	11µM*	2	?	1.8µM*!
CC(=O)N1c2ccc(S(=O)(=O)NCCC(=O)NCc3ccc(Cl)cc3)cc2CC1C (configuration not stated)	0%	-2	?	-50%
O=C(Cc1ccc(Cl)cc1)Nc1ccc(N2CCN(C(=O)c3ccco3)CC2)c(Cl)c1	1%	0	13µM*	-67%
CC1=CSC2=NC(=O)/C(=C\c3cccn3-c3ccccc3)C(=N)N12	3%	12	?	-29%
SMILES	Nrf2 activator	IL-2 act	ELG1 repair inh	BRCA1 expr up
CC(C)c1ccc(S(=O)(=O)NCc2nc3cccnc3n2Cc2ccc(F)cc2)cc1	5%	.	.	.
COc1ccc(C(=O)NC(=S)Nc2ccc(N3CCOCC3)c(Cl)c2)cc1[N+](=O)[O-]	4%	-1	13µM*	-54%
N/C(=N\OC(=O)c1cccs1)c1cccnc1	?	-1	?	?
CCOC(=O)C1CCCN(C(=O)c2ccc3c(=O)n(CCOC)c(=S)[nH]c3c2)C1 (configuration not stated)	-1%	-3	8.2µM*	-56%
O=C(C1CC1)N1CCN(c2nc3ccccc3s2)CC1	0%	4	?	82%
Cc1ccc(NC(=O)Cn2c(=O)n(CC3CCCO3)c(=O)c3ccccc32)cc1 (configuration not stated)	-1%	.	.	9%
CCOc1cccc(C2C=C(c3ccc4c(c3)OCO4)NC(c3ccc(Br)cc3)N2)c1O (configuration not stated)	.	.	.	-24%
COc1ccc2cnn(-c3ccc(OC(F)(F)Cl)cc3)c(=O)c2c1OC	0%	0	28%	12%
Cc1cccc(N2CCN(C(=O)C3CCN(c4ncnc5c4nc4n5CCCCC4)CC3)CC2C)c1 (configuration not stated)	-3%	-5	4.1µM*	-62%
CCCCn1c(SCC(=O)N2c3ccccc3CCc3ccccc32)nc2c1c(=O)n(C)c(=O)n2C	0%	0	21µM*	-23%
O=C1c2ccccc2C(=O)N1c1cccc(O)c1	.	.	.	10%
O=C(NCc1ccccc1)c1cnc(N2CCCCC2)c2ccccc12	4%	.	.	.
Cc1ccnc(Nc2nc(-c3c(C)nc4sccn34)cs2)c1	0%	-3	26µM*	-1%[1.84 µM]
Clc1ccc(-c2cc(CSc3ccccc3)on2)cc1	3%	-2	?	3.5µM*
O=C(CCl)N1N=C(c2ccco2)CC1c1ccco1 (configuration not stated)	16µM*	-1	?	-18%
CN(C)c1ccc(CCc2ccnc3ccccc23)cc1	.	.	.	9%
CCSc1nc(-c2ccccc2)nc(C(Cl)Cl)n1	-2%	-4	18µM*	-80%
Cc1nc2ccccc2c(=O)n1/N=C/c1ccccc1Cl	4%	0	?	10µM*
CCN(CC)C(=O)c1ccc2nc(-c3ccccc3)c(-c3ccccc3)nc2c1	4%	-1	?	1%
CN1c2ccsc2/C(=N/Nc2ccc(F)cc2)CS1(=O)=O	13µM*	0	?	8%
CC(C)Oc1cccc(-c2cc(C(=O)NN3CCOCC3)c3ccccc3n2)c1	2%	-5	-12%	-3%
Nc1ccc2cc3[nH]c4cc(N)ccc4c3nc2c1	?	424*	.	-76%
COc1cc(OC)cc(-c2noc(-c3csc([C@H]4C[C@H](O)[C@@H](CO)O4)n3)n2)c1	4%[9.22 µM]	0	.	3.2µM*
Cn1c(=O)c2c(nc(CN3CCN(c4ccccc4F)CC3)n2Cc2ccc(F)cc2)n(C)c1=O	8%	.	.	.
O=CNc1ccc(/C=C/c2ccnc3ccccc23)cc1	.	.	.	29%
S=C(NCCc1ccccc1)N1CCc2ccccc2C1	5%	-3	25%	10µM*
